Measurements published in PubChem BioAssay (NCI).
This is part of a sample that, as a whole, favours compounds with a hit. Of some 83,000 tested, about 20% had one in any assay.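 A percent growth of 40 corresponds to 60% growth inhibition; 0 means no net growth; -100 means all cells died. Active threshold: below 10.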 A number with no mark means an inactive call. Active and inactive are the calls of the source.

test system: A498 renal; assay: NCI-60 one-dose screen, 48 h (100 = growth as untreated, 0 = no growth, -100 = all killed); details: 10 µM unless noted

Q: Which growth does the source give for `Fc1ccc(C2=NN(c3ccccc3)C(c3sc(N(CCCl)CCCl)nc3Cl)C2)cc1` (stereo not drawn) here?
A: The growth was 92.4%.

Q: `CC[C@H](C)[C@H](NC(=O)Nc1ccccc1)C(=O)N(C)[C@H](C[C@@H](OC(C)=O)c1nc(C(=O)N[C@@H](Cc2ccccc2)C[C@H](C)C(=O)OC)cs1)C(C)C` was tested. Which growth did it give?
A: The growth was -15.6% (active).

Q: How did the growth turn out when `c1ccc(CCN2CCCCC2Cc2ccccc2)cc1` (stereo not drawn) was run?
A: The growth was 89.5%.

Q: Which growth does the source give for `O=C(N/N=C/c1ccc(N(CCCl)CCCl)cc1)c1cc(=O)[nH]c(=O)[nH]1` here?
A: The growth was 93.7%.

Q: With `O=[As]c1ccc(C(=O)c2ccc(Oc3ccccc3)cc2)cc1` (stereo not drawn) as the molecule, how does the growth read?
A: Its growth is -97.7% (active).

Q: For `Cc1cc(NC(=O)NCCOc2ccc(N3C(N)=NC(N)=NC3(C)C)cc2Cl)ccc1S(=O)(=O)F`, which growth is on record?
A: Its growth is 79.1%.

Q: For `COc1ccc2c(c1)NC1=C(C(=O)OC1)C2c1cc(OC)c(OC)c(OC)c1` (stereo not drawn), which growth is on record?
A: Its growth is -13.7% (active).

Q: With `CC(C)(O)/C=C/C(=O)[C@](C)(O)[C@H]1[C@H](O)C[C@@]2(C)[C@@H]3CC=C4[C@@H](C=C(O)C(=O)C4(C)C)[C@]3(C)C(=O)C[C@]12C` as the molecule, how does the growth read?
A: The growth was -79.8% (active).

Q: Which growth does the source give for `C[C@]12CCc3sc(-c4ccc(Cl)cc4)nc3C1=CC[C@@H]1[C@@H]2CC[C@]2(C)C(=O)CC[C@@H]12` here?
A: The growth was 73.3%.

Q: With `C=CCC1(CC)C(=O)NC(=S)NC1=O` as the molecule, how does the growth read?
A: Its growth is 110%.

Q: `NC(Cc1ccc2c(c1)OCO2)c1ccc2c(c1)OCO2` (stereo not drawn) was tested. Which growth did it give?
A: Its growth is 92.1%.

Q: `O=C(CF)N(O)c1ccc(/C=C/c2ccccc2)cc1` was tested. Which growth did it give?
A: Its growth is -31.7% (active).

Q: `COc1ccc(/C=C(/C(=O)N2CCCC2)c2cc(OC)c(OC)c(OC)c2)cc1N` was tested. Which growth did it give?
A: Its growth is -0.924% (active).

Q: For `Nc1nc(N)c(-c2ccc(Cl)c(Cl)c2)c(/C=C/c2ccc(S(=O)(=O)F)cc2)n1`, which growth is on record?
A: The growth was 87.7%.

Q: For `Nc1c(Br)cc([N+](=O)[O-])cc1[N+](=O)[O-]`, which growth is on record?
A: The growth was 92.8%.

Q: With `Oc1ccc(O)c2c1C1(Cl)C(Cl)=C(Cl)C2(Cl)C1(Cl)Cl` as the molecule, how does the growth read?
A: Its growth is 34.9%.

Q: Which growth does the source give for `CN(C)P1(N(C)C)=NP(N(C)C)(N(C)C)=NP(N(C)C)(N(C)C)=N1` here?
A: The growth was 108%.

Q: Which growth does the source give for `CCCCNCCc1ccccn1` here?
A: Its growth is 95.5%.

Q: For `CNC(=O)Oc1cccc(OC)c1`, which growth is on record?
A: The growth was 87.8%.

Q: `C[C@]12CC[C@H]3[C@@H](C[C@@H]4N=C(c5ccc(O)cc5)S[C@@]45C[C@H](O)CC[C@]35C)[C@@H]1CC[C@@H]2O` was tested. Which growth did it give?
A: Its growth is 49.4%.

Q: How did the growth turn out when `CC1(C)N=C(N)N=C(N)N1c1ccc(CCCCc2ccc(S(=O)(=O)F)cc2)cc1` was run?
A: The growth was 42.3%.

Q: `Nc1c(Br)cc2c3c(cccc13)-c1ccccc1-2` was tested. Which growth did it give?
A: The growth was 70.5%.

Q: `COc1cc2c(cc1OC)CN(C)C(C)C2` (stereo not drawn) was tested. Which growth did it give?
A: The growth was 84%.

Q: `CC(C)C1c2ccc(O)cc2Oc2nc(N)c(C#N)c(N)c21` (stereo not drawn) was tested. Which growth did it give?
A: The growth was 88.4%.

Q: How did the growth turn out when `c1ccc2nc(OCCN3CC3)ccc2c1` was run?
A: Its growth is 102%.

Q: For `CC1(C)N=C(N)N=C(N)N1c1ccc(CNC(=O)Nc2ccc(S(=O)(=O)F)c(Cl)c2)c(Cl)c1`, which growth is on record?
A: Its growth is 61.3%.

Q: Which growth does the source give for `c1ccc(-c2ccc3ccccc3[o+]2)cc1` here?
A: The growth was 109%.

Q: For `CSc1ccccc1NP1(=O)OCC(C)([N+](=O)[O-])CO1` (stereo not drawn), which growth is on record?
A: Its growth is 110%.

Q: With `CC1COC(=O)C1` (stereo not drawn) as the molecule, how does the growth read?
A: The growth was 89.2%.

Q: How did the growth turn out when `COc1ccc(/C=C\c2cc(OC)c(OC)c(OC)c2)cc1N/C=C\C(=O)c1c[nH]c2ccccc12` was run?
A: Its growth is -13.6% (active).

Q: Which growth does the source give for `OC1(c2ccc(Cl)cc2Cl)c2ccccc2C2=NCCN21` (stereo not drawn) here?
A: The growth was 94.4%.

Q: With `CC1(CF)NC(=O)NC1=O` (stereo not drawn) as the molecule, how does the growth read?
A: Its growth is 105%.

Q: With `O=C(Nc1ccc(S(=O)(=O)F)cc1)Oc1ccccc1` as the molecule, how does the growth read?
A: The growth was 97.6%.

test system: HL-60(TB) leukemia; assay: as above; details: 10 µM unless noted

Q: `Fc1ccc(C2=NN(c3ccccc3)C(c3sc(N(CCCl)CCCl)nc3Cl)C2)cc1` (stereo not drawn) was tested. Which growth did it give?
A: The growth was 103%.

Q: With `CC[C@H](C)[C@H](NC(=O)Nc1ccccc1)C(=O)N(C)[C@H](C[C@@H](OC(C)=O)c1nc(C(=O)N[C@@H](Cc2ccccc2)C[C@H](C)C(=O)OC)cs1)C(C)C` as the molecule, how does the growth read?
A: The growth was -17.2% (active).

Q: Which growth does the source give for `c1ccc(CCN2CCCCC2Cc2ccccc2)cc1` (stereo not drawn) here?
A: Its growth is 80.3%.

Q: Which growth does the source give for `CC(=O)O[C@H]1CCC2(C)C(=CCC3C2CCC2(C)/C(=N/OC(=O)c4ccc(N(CCCl)CCCl)cc4)CCC32)C1` (stereo partly drawn) here?
A: Its growth is 17.5%.

Q: For `O=[As]c1ccc(C(=O)c2ccc(Oc3ccccc3)cc2)cc1` (stereo not drawn), which growth is on record?
A: Its growth is -23.4% (active).

Q: How did the growth turn out when `O=[N+]([O-])c1cc([N+](=O)[O-])c(Cl)c(Cl)c1Cl` was run?
A: Its growth is 19.5%.

Q: With `Cc1cc(NC(=O)NCCOc2ccc(N3C(N)=NC(N)=NC3(C)C)cc2Cl)ccc1S(=O)(=O)F` as the molecule, how does the growth read?
A: Its growth is 18.1%.

Q: For `COc1ccc2c(c1)NC1=C(C(=O)OC1)C2c1cc(OC)c(OC)c(OC)c1` (stereo not drawn), which growth is on record?
A: Its growth is -31.3% (active).

Q: Which growth does the source give for `CC(C)(O)/C=C/C(=O)[C@](C)(O)[C@H]1[C@H](O)C[C@@]2(C)[C@@H]3CC=C4[C@@H](C=C(O)C(=O)C4(C)C)[C@]3(C)C(=O)C[C@]12C` here?
A: The growth was -38.9% (active).

Q: With `C[C@]12CCc3sc(-c4ccc(Cl)cc4)nc3C1=CC[C@@H]1[C@@H]2CC[C@]2(C)C(=O)CC[C@@H]12` as the molecule, how does the growth read?
A: The growth was 39%.

Q: `C=CCC1(CC)C(=O)NC(=S)NC1=O` was tested. Which growth did it give?
A: The growth was 75.4%.

Q: Which growth does the source give for `NC(Cc1ccc2c(c1)OCO2)c1ccc2c(c1)OCO2` (stereo not drawn) here?
A: Its growth is 108%.

Q: With `O=C(CF)N(O)c1ccc(/C=C/c2ccccc2)cc1` as the molecule, how does the growth read?
A: Its growth is 13.4%.

Q: `COc1ccc(/C=C(/C(=O)N2CCCC2)c2cc(OC)c(OC)c(OC)c2)cc1N` was tested. Which growth did it give?
A: Its growth is -11.9% (active).

Q: For `Nc1nc(N)c(-c2ccc(Cl)c(Cl)c2)c(/C=C/c2ccc(S(=O)(=O)F)cc2)n1`, which growth is on record?
A: Its growth is 91.9%.

Q: Which growth does the source give for `Nc1c(Br)cc([N+](=O)[O-])cc1[N+](=O)[O-]` here?
A: The growth was 67.8%.

Q: With `Oc1ccc(O)c2c1C1(Cl)C(Cl)=C(Cl)C2(Cl)C1(Cl)Cl` as the molecule, how does the growth read?
A: The growth was 31%.

Q: For `CN(C)P1(N(C)C)=NP(N(C)C)(N(C)C)=NP(N(C)C)(N(C)C)=N1`, which growth is on record?
A: The growth was 100%.

Q: For `CCCCNCCc1ccccn1`, which growth is on record?
A: Its growth is 99.1%.

Q: With `NC(=O)SCC(=O)Nc1ccc([As](=O)(O)O)cc1` as the molecule, how does the growth read?
A: Its growth is 56.9%.

Q: For `C[C@]12CC[C@H]3[C@@H](C[C@@H]4N=C(c5ccc(O)cc5)S[C@@]45C[C@H](O)CC[C@]35C)[C@@H]1CC[C@@H]2O`, which growth is on record?
A: The growth was 22.7%.

Q: How did the growth turn out when `CC1(C)N=C(N)N=C(N)N1c1ccc(CCCCc2ccc(S(=O)(=O)F)cc2)cc1` was run?
A: The growth was 21.2%.

Q: How did the growth turn out when `Nc1c(Br)cc2c3c(cccc13)-c1ccccc1-2` was run?
A: Its growth is 82.7%.

Q: `COc1cc2c(cc1OC)CN(C)C(C)C2` (stereo not drawn) was tested. Which growth did it give?
A: Its growth is 87.9%.

Q: `CC(C)C1c2ccc(O)cc2Oc2nc(N)c(C#N)c(N)c21` (stereo not drawn) was tested. Which growth did it give?
A: The growth was 102%.

Q: With `c1ccc2nc(OCCN3CC3)ccc2c1` as the molecule, how does the growth read?
A: The growth was 72.7%.

Q: `CC1(C)N=C(N)N=C(N)N1c1ccc(CNC(=O)Nc2ccc(S(=O)(=O)F)c(Cl)c2)c(Cl)c1` was tested. Which growth did it give?
A: The growth was 21.8%.

Q: With `c1ccc(-c2ccc3ccccc3[o+]2)cc1` as the molecule, how does the growth read?
A: Its growth is 89.7%.

Q: How did the growth turn out when `CSc1ccccc1NP1(=O)OCC(C)([N+](=O)[O-])CO1` (stereo not drawn) was run?
A: Its growth is 56.7%.

Q: For `CC1COC(=O)C1` (stereo not drawn), which growth is on record?
A: The growth was 105%.

Q: `C[CH2][Pb]([CH2]C)([CH2]C)[O]C(=O)COc1ccccc1` was tested. Which growth did it give?
A: Its growth is -48.1% (active).

Q: Which growth does the source give for `COc1ccc(/C=C\c2cc(OC)c(OC)c(OC)c2)cc1N/C=C\C(=O)c1c[nH]c2ccccc12` here?
A: The growth was -11.4% (active).

Q: Which growth does the source give for `CCCC(C)(C)c1ccc2c(c1)OC(C)(C)[C@@H]1CC=C(C)C[C@@H]21` here?
A: The growth was 92.7%.

Q: With `OC1(c2ccc(Cl)cc2Cl)c2ccccc2C2=NCCN21` (stereo not drawn) as the molecule, how does the growth read?
A: Its growth is 63.3%.

Q: `O=C(Nc1ccc(S(=O)(=O)F)cc1)Oc1ccccc1` was tested. Which growth did it give?
A: Its growth is 105%.
